Compound activity: PubChem BioAssay, National Center for Advancing Translational Sciences (NCATS)
An excerpt weighted towards active compounds, which were near 5.3% of everything screened.
KDM4E inh: qHTS Assay for Inhibitors of Human Jumonji Domain Containing 2E (JMJD2E); JMJD2E catalytic domain, FDH-coupled NADH fluorescence (FDH is formaldehyde dehydrogenase); Potency, µM (series often up to 57.1 µM), hits mostly inhibitors; 1.6% of 230,000 active; Lysine-specific demethylase 4E (Homo sapiens), B2RXH2; active = well fitted inhibition curve with a large enough effect, not every such curve was filed as active; inconclusive = small, poorly fitted or top-dose-only effect, or another doubt; inactive = no such curve, though single readings can be large or run the other way; note: nearly all actives have a fitted effect of over 50% in size
Target sequence (B2RXH2 1-337 limits assumed): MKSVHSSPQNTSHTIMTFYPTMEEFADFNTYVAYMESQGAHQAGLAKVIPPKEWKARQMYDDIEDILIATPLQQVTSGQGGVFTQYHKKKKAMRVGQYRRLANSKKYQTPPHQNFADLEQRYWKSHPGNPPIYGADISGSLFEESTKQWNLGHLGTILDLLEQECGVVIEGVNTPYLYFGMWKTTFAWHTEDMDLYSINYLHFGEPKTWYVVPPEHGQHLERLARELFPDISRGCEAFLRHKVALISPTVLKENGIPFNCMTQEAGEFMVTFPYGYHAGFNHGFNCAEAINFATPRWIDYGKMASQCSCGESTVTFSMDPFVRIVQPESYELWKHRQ
Tau ThT inhib: qHTS for Inhibitors of Tau Fibril Formation, Thioflavin T Binding. Microtubule-associated protein tau (Homo sapiens), P10636. recombinant tau K18 P301L, heparin-induced fibrillization, ThT fluorescence. Potency, µM (highest dose often 57.4 µM), usual class: inhibitors. AID 1460, 2008. 2.1% of 270,000 active; note: nearly all actives have a fitted effect of over 55% in size
Target sequence (P10636 561-689 P618L limits assumed): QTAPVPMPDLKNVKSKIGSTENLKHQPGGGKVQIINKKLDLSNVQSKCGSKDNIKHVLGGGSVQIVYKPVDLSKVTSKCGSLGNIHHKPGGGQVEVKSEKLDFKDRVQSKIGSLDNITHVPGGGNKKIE
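Fibril formation assay: tau K18 P301L at 15 uM with trace Alexa 594 label, heparin inducer 20 uM, pH 7 sodium acetate buffer, 37 C for 6 hr; endpoint ThT signal.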
Sfp PPTase inh: qHTS Assay for Inhibitors of Bacillus subtilis Sfp phosphopantetheinyl transferase (PPTase); AID 1490, 2009; Biochemical Sfp PPTase activity, qHTS; Potency, µM, actives largely listed as inhibitors; 3.5% of 310,000 active; 4'-phosphopantetheinyl transferase ffp (Bacillus subtilis), Q9F4F7;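 note: the enzyme is Sfp with the accession as filed and its product quenches rhodamine fluorescence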
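Fluorescence-quenching assay: 15 nM Sfp-PPTase preincubated 15 min at room temperature with compound, then 5 uM rhodamine-CoA and 12.5 uM BHQ-2-labelled YbbR peptide added. Fluorescence (ex 525/em 598 nm) read at start and after 30 min; difference gives rate.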
Tau FP inhib: qHTS for Inhibitors of Tau Fibril Formation, Fluorescence Polarization. Microtubule-associated protein tau (Homo sapiens), P10636. K18 P301L tau heparin fibrillization, Alexa594 FP, 6 h. Potency, µM (highest dose often 57.7 µM), most hits filed as inhibitors. 0.39% of 280,000 active; note: nearly all actives have a fitted effect of over 55% in size
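Read-out: fluorescence polarization of Alexa 594-labeled tau (0.24 uM), 555 nm excitation, 632 nm emission. Mixtures held 15 uM unlabeled K18 P301L, compound and 20 uM heparin, pH 7 acetate buffer, incubated 6 hr at 37 C.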
Tau fluor cs: Counterscreen qHTS for Inhibitors of Tau Fibril Formation, Fluorescence Polarization | AID 1463, 2008 | 0.93% of 280,000 active | Potency, µM (top dose mostly 57.7 µM) | tau K18 P301L Alexa594 fluorescence, heparin fibrillization; note: nearly all actives have a fitted effect of over 55% in size
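Human tau K18 P301L (15 uM unlabeled, 0.24 uM Alexa 594-labeled) in 100 mM sodium acetate pH 7 with 20 uM heparin, 6 hr at 37 C. ThT 30 uM added, 1 hr ambient; Alexa 594 FP and total fluorescence read at 555/632 nm.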
Coupling enz: qHTS Assay for Inhibitors of Fructose-1,6-bisphosphate Aldolase from Giardia Lamblia: Coupling assay counterscreen; 0.67% of 290,000 active; coupling enzyme system counterscreen, AmpLite Red fluorescence; activity change, negative = inhibition, % at 58.2 µM, hits read low; in the data active = activity change below about -30%
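Fluorescence at 525 nm excitation and 598 nm emission measured inhibition of the coupled detection system without aldolase. Compounds (at 57.5 uM final) were preincubated 10 min at room temperature with coupling enzyme reagent before a 20 min substrate/AmpLite Red step.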
Of the large screens only hits and unclear results are named; the others gave an inactive call; [ ] = another dose, or the depositor's remark. Unless noted, calls come from the whole dose curve; as a rule, active = well fitted curve in the direction sought with a large enough effect; inconclusive = small, poorly fitted or top-dose-only effect, or another doubt; inactive = no such curve, though single readings can be large; an effect the other way counts as inactive or inconclusive.

COC(=O)C(C(C)C)N1CC(=O)c2ccccc2S1(=O)=O (centres undefined)	none (no result: KDM4E inh, Tau ThT inhib, Tau FP inhib, Tau fluor cs)
Cc1cc(=O)[nH]c(NN=C(CC(C)C)CC(C)C)n1	KDM4E inh inconclusive, Sfp PPTase inh 56.2µM
O=C/C=C/c1coc2ccc3ccccc3c2c1=O	Tau ThT inhib 14µM, Tau fluor cs inconclusive
COC(=O)CC1c2ccccc2C(Cc2ccc(OC)cc2)C(C)N1C(=O)OC (centres undefined)	none
CCN(CC)CCCNC(=O)c1oc2c(c1C)-c1nn(Cc3ccc(Cl)cc3)cc1CC2	Tau FP inhib inconclusive (no result: KDM4E inh, Sfp PPTase inh, Coupling enz)
O=C(Nc1ccc2oc(-c3ccc4ccccc4c3)nc2c1)c1cc(Cl)ccc1Cl	Tau ThT inhib inconclusive, Tau fluor cs inconclusive (no result: KDM4E inh, Sfp PPTase inh, Coupling enz)
Cc1ccc(N=Nc2c(N)nn3c(C)cc(C)nc23)cc1	Tau ThT inhib inconclusive
CCCCOC(=O)n1c(=O)oc2cc(S(=O)(=O)N3CCCCC3)ccc21	none
Cc1c(Br)c(=O)oc2c(Br)c(O)c(O)cc12	KDM4E inh inconclusive, Tau ThT inhib 12.6µM, Sfp PPTase inh inconclusive, Tau FP inhib inconclusive, Tau fluor cs inconclusive
COc1ccc(C2C3C=CCC(c4cccc(/C=C/c5ccccc5)c4)C3C(=O)N2Cc2ccccc2)cc1Cl (centres undefined)	none (no result: KDM4E inh, Tau ThT inhib, Tau FP inhib, Tau fluor cs)
CCOC(=O)c1c(NC(=O)c2ccco2)n(C2CCCCC2)c2nc3ccccc3nc12	KDM4E inh inconclusive, Tau ThT inhib 17.8µM, Tau FP inhib inconclusive
COc1ccc2c(c1)OC/C(=C/c1ccc(OC)c(OC)c1)C2=O	Tau ThT inhib 11µM, Sfp PPTase inh inconclusive, Tau fluor cs inconclusive
CC(C)C[C@@H](NC(=O)[C@@H](Cc1ccccc1)NC(=O)c1cnccn1)B(O)O	none (no result: KDM4E inh, Tau ThT inhib, Tau FP inhib, Tau fluor cs, Coupling enz)
CCN(c1ccccc1)S(=O)(=O)c1nnc(NC(=O)C2CCCCC2)s1	Tau ThT inhib 3.5µM (no result: KDM4E inh, Sfp PPTase inh, Coupling enz)
COc1ccc2[nH]cc(CCNc3ccnc(-c4ccccc4Cl)n3)c2c1	none (no result: KDM4E inh, Tau ThT inhib, Tau FP inhib, Tau fluor cs)
COc1ccc(N2CCN(C(c3ccccc3)c3nnc(-c4ccccc4Cl)o3)CC2)cc1 (centres undefined)	Tau fluor cs inconclusive (no result: KDM4E inh, Sfp PPTase inh, Coupling enz)
O=C1C(Cl)=C(NCCCO)C(=O)c2ccccc21	Tau ThT inhib inconclusive, Coupling enz -38
CCOc1ccc(-c2[nH]ncc2Oc2cccc(OC)c2)c(O)c1	Tau ThT inhib inconclusive, Tau FP inhib inconclusive, Tau fluor cs 16µM[quencher]
CCN1CCN(Cc2ccc(NC(=O)c3cc(NC(=O)c4cc(-c5ccc(OC)cc5)n[nH]4)cc(OC)c3)cc2C(F)(F)F)CC1	Tau ThT inhib inconclusive, Sfp PPTase inh inconclusive, Tau FP inhib 28.2µM, Tau fluor cs inconclusive
COc1ccc(/C=N/N2CCN(c3ccccc3OC)CC2)cc1OC	Tau ThT inhib inconclusive
Cc1cc(OC(C)C(=O)Nc2c(C(=O)c3ccc(F)cc3)oc3ccccc23)ccc1Cl (centres undefined)	none (no result: KDM4E inh, Sfp PPTase inh, Coupling enz)
CCCn1c(CN2CCN(c3ccc(OC)cc3)CC2)nc2c1c(=O)[nH]c(=O)n2C	none (no result: KDM4E inh, Sfp PPTase inh, Coupling enz)
COCCn1nnnc1C(c1cc2cc(C)cc(C)c2[nH]c1=O)N1CCN(c2ccccc2F)CC1 (centres undefined)	KDM4E inh inconclusive, Tau ThT inhib inconclusive, Sfp PPTase inh 13µM
Cc1cc(O)c(/C=N/Nc2ccc(Cl)cc2)c(=O)o1	Tau ThT inhib inconclusive, Sfp PPTase inh 79µM
COc1ccc(N(Cc2ccccc2)C(=O)c2nc(S(C)(=O)=O)ncc2Cl)cc1	none (no result: KDM4E inh, Sfp PPTase inh, Coupling enz)
COc1ccc(-c2csc(NC(=O)c3ccccc3NS(=O)(=O)c3ccc(F)c(F)c3)n2)cc1	KDM4E inh inconclusive, Tau ThT inhib 22µM, Tau FP inhib inconclusive, Tau fluor cs inconclusive
Cc1ccc(Cl)cc1NC(=O)CSC(N)=O	Tau ThT inhib 32µM, Sfp PPTase inh inconclusive, Tau FP inhib inconclusive
CC(=O)c1cc(-c2ccccc2)[nH]c1N1CCOCC1	Tau ThT inhib 32µM, Sfp PPTase inh inconclusive, Tau FP inhib inconclusive
CC1CCCC/C1=N\NC(=S)Nc1cccnc1 (centres undefined)	KDM4E inh inconclusive, Tau ThT inhib inconclusive, Sfp PPTase inh 20µM
C[C@H](N)C(=O)N[C@@H](CO)C(=O)N[C@H](C(=O)N[C@H](C(=O)N[C@H](C(=O)N[C@@H](CC(N)=O)C(=O)N[C@@H](Cc1ccc(O)cc1)C(=O)N[C@H](C(=O)O)[C@@H](C)O)[C@@H](C)O)[C@@H](C)O)[C@@H](C)O	none (no result: KDM4E inh, Tau ThT inhib, Tau FP inhib, Tau fluor cs)
